Experiment [1] in a line: CEETOX_H295R_CORTIC: CeeTox H295R High-throughput Steroidogenesis Assay for Corticosterone (CORTIC) (AID 2283437).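 Note: corticosterone secreted into medium quantified by mass spectrometry.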 To be noted: actives raise or lower the signal. The procedure, abridged: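 H295R adrenal cells prestimulated 48 hours with 10 uM forskolin, then exposed 48 hours to chemical in 0.1% DMSO. Corticosterone in medium measured by HPLC-MS/MS after MTBE extraction; MTT viability in the same wells; bidirectional fit versus DMSO.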

The nature of experiment [2]: CEETOX_H295R_CORTISOL: CeeTox H295R High-throughput Steroidogenesis Assay for Cortisol (AID 2283438).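 Note: cortisol secreted into medium quantified by LC-MS/MS.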 To be noted: actives raise or lower the signal. The procedure, abridged: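 Forskolin-primed H295R cells (10 uM, 48 h) treated 48 h with test chemical in 0.1% DMSO. Cortisol in medium quantified by MTBE extraction and HPLC-MS/MS; bidirectional fit vs DMSO, MTT viability in same wells.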

Experiment [3] can be described thus: CEETOX_H295R_DOC: CeeTox H295R High-throughput Steroidogenesis Assay for DOC (AID 2283439). To be noted: actives raise or lower the signal. The procedure, abridged: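 H295R cells prestimulated 48 h with 10 uM forskolin, then exposed 48 h to test chemical (0.1% DMSO final). Medium 11-deoxycorticosterone measured by HPLC-MS/MS after MTBE extraction; bidirectional fit vs DMSO, viability checked by MTT in same wells.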

A short description of experiment [4]: CEETOX_H295R_ESTRADIOL: CeeTox H295R High-throughput Steroidogenesis Assay for Estradiol (AID 2283440).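 Note: estradiol secreted into medium quantified by LC-MS/MS after dansyl derivatisation.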 To be noted: actives raise or lower the signal. The procedure, abridged: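 H295R, 48 h forskolin (10 uM) prestim → 48 h compound, 0.1% DMSO final. Estradiol in medium: MTBE extraction, dansyl chloride derivatization, LC-MS/MS. Fit bidirectional vs DMSO baseline; MTT viability in same wells.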

Experiment [5] in a line: CEETOX_H295R_ESTRONE: CeeTox H295R High-throughput Steroidogenesis Assay for Estrone (AID 2283441).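 For AC50: human adrenal H295R cells prestimulated with forskolin for two days.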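 Note: estrone secreted into medium measured by LC-MS/MS after dansyl derivatization.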 To be noted: actives raise or lower the signal. The procedure, abridged: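 H295R cells prestimulated 48 h with 10 uM forskolin, then exposed 48 h to chemicals in 0.1% DMSO final; estrone in medium extracted with MTBE, dansyl-derivatized, quantified by HPLC-MS/MS; bidirectional fitting versus DMSO, viability by MTT.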

Experiment [6] can be described thus: CEETOX_H295R_PROG: CeeTox H295R High-throughput Steroidogenesis Assay for Progesterone (PROG) (AID 2283442).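 For AC50: human H295R adrenal cells primed with 10 µM forskolin before dosing.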 To be noted: actives raise or lower the signal. The procedure, abridged: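 Progesterone read-out: HPLC-MS/MS on MTBE extracts of conditioned medium after 48 h chemical exposure of forskolin-primed (10 uM, 48 h) H295R cells. Gain or loss of signal was fitted relative to DMSO baseline.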

Read-out in experiment [7]: Tumor necrosis factor receptor superfamily member 6 (Homo sapiens) (UniProt P25445)
Put plainly: LTEA_HepaRG_FAS: Life Technologies and Expression Analysis (LTEA) Assay for Fas cell surface death receptor (FAS) using HepaRG (AID 2283447). To be noted: mRNA level, 48 h; actives raise or lower the signal. The procedure, abridged: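 Differentiated HepaRG cells in serum-free induction medium were exposed 48 h to 8 half-log concentrations up to 100 uM in 0.5% DMSO, in duplicate. FAS mRNA was measured by qRT-PCR normalised to ACTB, GAPDH and POLR2A; bidirectional fit versus DMSO.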

Read-out in experiment [8]: Fatty acid synthase (Homo sapiens) (UniProt P49327)
The experiment in a line: LTEA_HepaRG_FASN: Life Technologies and Expression Analysis (LTEA) Assay for Fatty Acid Synthase (FASN) using HepaRG (AID 2283448). To be noted: mRNA level, 48 h; actives raise or lower the signal. The procedure, abridged:
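Differentiated HepaRG cells in serum-free induction medium exposed 48 h in duplicate to eight half-log concentrations, top 100 uM, 0.5% DMSO. FASN mRNA by qRT-PCR normalised to ACTB, GAPDH, POLR2A; bidirectional fit versus DMSO.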

Read-out in experiment [9]: Cyclin D2 (CCND2), CCND2 (gene 894)
Put plainly: LTEA_HepaRG_CCND2: Life Technologies and Expression Analysis (LTEA) Assay for Cyclin D2 (CCND2) using HepaRG (AID 2283449).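 Note: CCND2 transcript measured by TaqMan qRT-PCR and normalised to three housekeeping genes.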 To be noted: mRNA level, 48 h; actives raise or lower the signal. The procedure, abridged: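 Chemicals in 0.5% DMSO, eight half-log concentrations from 100 uM top, were applied in duplicate for 48 h to human HepaRG cells in serum-free induction medium. CCND2 mRNA by TaqMan qRT-PCR, normalised to ACTB/GAPDH/POLR2A; bidirectional fit versus DMSO.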

Read-out in experiment [10]: Cyclin D1 (CCND1), CCND1 (gene 595)
Put plainly: LTEA_HepaRG_CCND1: Life Technologies and Expression Analysis (LTEA) Assay for Cyclin D1 (CCND1) using HepaRG (AID 2283451).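 For AC50: TaqMan qRT-PCR transcript level normalised to ACTB GAPDH and POLR2A housekeeping genes.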 To be noted: mRNA level, 48 h; actives raise or lower the signal. The procedure, abridged: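 qRT-PCR (Fluidigm 96.96 array) read-out of transcript level, housekeeping-normalized (ACTB/GAPDH/POLR2A). HepaRG cells, 48 h chemical exposure, 8-point half-log series from 100 uM, 0.5% DMSO vehicle; gain or loss relative to DMSO baseline.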

Read-out in experiment [11]: flavin-containing dimethylaniline monooxygenases 3 (FMO3), FMO3 (gene 2328)
Put plainly: LTEA_HepaRG_FMO3: Life Technologies and Expression Analysis (LTEA) Assay for flavin-containing dimethylaniline monooxygenases 3 (FMO3) using HepaRG (AID 2283453). To be noted: mRNA level, 48 h; actives raise or lower the signal. The procedure, abridged: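 Differentiated HepaRG cells in serum-free induction medium, exposed 48 h in duplicate to 8 half-log concentrations up to 100 uM in 0.5% DMSO. FMO3 mRNA by qRT-PCR, normalized to ACTB, GAPDH, POLR2A; bidirectional fit vs DMSO.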

Read-out in experiment [12]: Cytochrome P450 (CYP1A1), CYP1A1 (gene 1543)
The experiment in a line: LTEA_HepaRG_CYP1A1: Life Technologies and Expression Analysis (LTEA) Assay for Cytochrome P450 (CYP1A1) using HepaRG (AID 2283454). To be noted: mRNA level, 48 h; actives raise or lower the signal. The procedure, abridged: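 qRT-PCR read-out: CYP1A1 transcript normalized to three housekeeping genes, fitted bidirectionally against 0.5% DMSO vehicle baseline. Human HepaRG cells, 48 h chemical exposure, 8-point half-log series topping at 100 uM.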

Read-out in experiment [13]: CFLAR gene, CFLAR (gene 8837)
Put plainly: LTEA_HepaRG_CFLAR: Life Technologies and Expression Analysis (LTEA) Assay for CFLAR gene using HepaRG (AID 2283455). To be noted: mRNA level, 48 h; actives raise or lower the signal. The procedure, abridged: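 Differentiated HepaRG cells in serum-free induction medium were exposed 48 h in duplicate to eight half-log concentrations up to 100 uM in 0.5% DMSO; mRNA measured by TaqMan qRT-PCR, normalized to ACTB, GAPDH, POLR2A; bidirectional fitting versus DMSO.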

Read-out in experiment [14]: Forkhead box O1 (FOXO1), FOXO1 (gene 2308)
Put plainly: LTEA_HepaRG_FOXO1: Life Technologies and Expression Analysis (LTEA) Assay for Forkhead box O1 (FOXO1) using HepaRG (AID 2283456). To be noted: mRNA level, 48 h; actives raise or lower the signal. The procedure, abridged:
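Differentiated HepaRG cells, in serum-free induction medium with 0.5% DMSO, exposed 48 h in duplicate to 8-point half-log series from 100 uM. FOXO1 mRNA measured by TaqMan qRT-PCR, normalized to ACTB, GAPDH, POLR2A; bidirectional fit versus DMSO.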

Read-out in experiment [15]: growth arrest and DNA damage 45 (GADD45A), GADD45A (gene 1647)
The experiment in a line: LTEA_HepaRG_GADD45A: Life Technologies and Expression Analysis (LTEA) Assay for growth arrest and DNA damage 45 (GADD45A) using HepaRG (AID 2283458). To be noted: mRNA level, 48 h; actives raise or lower the signal. The procedure, abridged: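 Differentiated HepaRG cells exposed 48 h in serum-free induction medium to 8 concentrations, top 100 uM in half-log steps, 0.5% DMSO. GADD45A mRNA quantified by qRT-PCR, normalized to ACTB, GAPDH and POLR2A; bidirectional fit versus DMSO.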

Read-out in experiment [16]: Forkhead box O3 (FOXO3), FOXO3 (gene 2309)
Put plainly: LTEA_HepaRG_FOXO3: Life Technologies and Expression Analysis (LTEA) Assay for Forkhead box O3 (FOXO3) using HepaRG (AID 2283459). To be noted: mRNA level, 48 h; actives raise or lower the signal. The procedure, abridged: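 Differentiated human HepaRG cells, 48 h post-plating, exposed in duplicate for 48 h in serum-free induction medium; 8-point half-log series from 100 uM in 0.5% DMSO. FOXO3 mRNA by TaqMan qRT-PCR, normalized to ACTB/GAPDH/POLR2A; bidirectional fit versus DMSO.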

Experiment [17] can be described thus: CEETOX_H295R_ANDR: CeeTox H295R High-throughput Steroidogenesis Assay for Androstenedione (ANDR) (AID 2283436). To be noted: actives raise or lower the signal. The procedure, abridged: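 H295R cells, following OECD 456 with minor changes, exposed to chemicals for 48 h. Androstenedione in the medium was quantified by HPLC-MS/MS after MTBE extraction. Fitting was bidirectional versus DMSO; chemicals were diluted until MTT viability was ≥70%.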

Experiment [18] can be described thus: CEETOX_H295R_TESTO: CeeTox H295R High-throughput Steroidogenesis Assay for Testosterone (TESTO) (AID 2283457). To be noted: actives raise or lower the signal. The procedure, abridged: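 Readout: testosterone quantified by HPLC-MS/MS (C18, ESI positive) after MTBE liquid-liquid extraction of culture medium. Cells were H295R, 48 h chemical exposure per OECD 456 with modifications. Gain or loss of signal fitted relative to DMSO.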

Read-out in experiment [19]: catalase (CAT), CAT (gene 847)
Put plainly: LTEA_HepaRG_CAT: Life Technologies and Expression Analysis (LTEA) Assay for catalase (CAT) using HepaRG (AID 2283452). To be noted: mRNA level, 48 h; actives raise or lower the signal. The procedure, abridged: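 HepaRG cells in serum-free induction medium, 0.5% DMSO vehicle, exposed 48 h in duplicate over 8 half-log concentrations from 100 uM. CAT mRNA measured by qRT-PCR, normalized to ACTB, GAPDH, POLR2A; bidirectional fit versus DMSO.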

Each structure is given as a SMILES string. The source made the active and inactive calls. Rule for the calls: active = hit-call score of the fitted dose curve at least 0.9, where 1 is the maximum; inactive = score below 0.9.

Sequence of Fatty acid synthase (Homo sapiens) (P49327 whole entry, looked up): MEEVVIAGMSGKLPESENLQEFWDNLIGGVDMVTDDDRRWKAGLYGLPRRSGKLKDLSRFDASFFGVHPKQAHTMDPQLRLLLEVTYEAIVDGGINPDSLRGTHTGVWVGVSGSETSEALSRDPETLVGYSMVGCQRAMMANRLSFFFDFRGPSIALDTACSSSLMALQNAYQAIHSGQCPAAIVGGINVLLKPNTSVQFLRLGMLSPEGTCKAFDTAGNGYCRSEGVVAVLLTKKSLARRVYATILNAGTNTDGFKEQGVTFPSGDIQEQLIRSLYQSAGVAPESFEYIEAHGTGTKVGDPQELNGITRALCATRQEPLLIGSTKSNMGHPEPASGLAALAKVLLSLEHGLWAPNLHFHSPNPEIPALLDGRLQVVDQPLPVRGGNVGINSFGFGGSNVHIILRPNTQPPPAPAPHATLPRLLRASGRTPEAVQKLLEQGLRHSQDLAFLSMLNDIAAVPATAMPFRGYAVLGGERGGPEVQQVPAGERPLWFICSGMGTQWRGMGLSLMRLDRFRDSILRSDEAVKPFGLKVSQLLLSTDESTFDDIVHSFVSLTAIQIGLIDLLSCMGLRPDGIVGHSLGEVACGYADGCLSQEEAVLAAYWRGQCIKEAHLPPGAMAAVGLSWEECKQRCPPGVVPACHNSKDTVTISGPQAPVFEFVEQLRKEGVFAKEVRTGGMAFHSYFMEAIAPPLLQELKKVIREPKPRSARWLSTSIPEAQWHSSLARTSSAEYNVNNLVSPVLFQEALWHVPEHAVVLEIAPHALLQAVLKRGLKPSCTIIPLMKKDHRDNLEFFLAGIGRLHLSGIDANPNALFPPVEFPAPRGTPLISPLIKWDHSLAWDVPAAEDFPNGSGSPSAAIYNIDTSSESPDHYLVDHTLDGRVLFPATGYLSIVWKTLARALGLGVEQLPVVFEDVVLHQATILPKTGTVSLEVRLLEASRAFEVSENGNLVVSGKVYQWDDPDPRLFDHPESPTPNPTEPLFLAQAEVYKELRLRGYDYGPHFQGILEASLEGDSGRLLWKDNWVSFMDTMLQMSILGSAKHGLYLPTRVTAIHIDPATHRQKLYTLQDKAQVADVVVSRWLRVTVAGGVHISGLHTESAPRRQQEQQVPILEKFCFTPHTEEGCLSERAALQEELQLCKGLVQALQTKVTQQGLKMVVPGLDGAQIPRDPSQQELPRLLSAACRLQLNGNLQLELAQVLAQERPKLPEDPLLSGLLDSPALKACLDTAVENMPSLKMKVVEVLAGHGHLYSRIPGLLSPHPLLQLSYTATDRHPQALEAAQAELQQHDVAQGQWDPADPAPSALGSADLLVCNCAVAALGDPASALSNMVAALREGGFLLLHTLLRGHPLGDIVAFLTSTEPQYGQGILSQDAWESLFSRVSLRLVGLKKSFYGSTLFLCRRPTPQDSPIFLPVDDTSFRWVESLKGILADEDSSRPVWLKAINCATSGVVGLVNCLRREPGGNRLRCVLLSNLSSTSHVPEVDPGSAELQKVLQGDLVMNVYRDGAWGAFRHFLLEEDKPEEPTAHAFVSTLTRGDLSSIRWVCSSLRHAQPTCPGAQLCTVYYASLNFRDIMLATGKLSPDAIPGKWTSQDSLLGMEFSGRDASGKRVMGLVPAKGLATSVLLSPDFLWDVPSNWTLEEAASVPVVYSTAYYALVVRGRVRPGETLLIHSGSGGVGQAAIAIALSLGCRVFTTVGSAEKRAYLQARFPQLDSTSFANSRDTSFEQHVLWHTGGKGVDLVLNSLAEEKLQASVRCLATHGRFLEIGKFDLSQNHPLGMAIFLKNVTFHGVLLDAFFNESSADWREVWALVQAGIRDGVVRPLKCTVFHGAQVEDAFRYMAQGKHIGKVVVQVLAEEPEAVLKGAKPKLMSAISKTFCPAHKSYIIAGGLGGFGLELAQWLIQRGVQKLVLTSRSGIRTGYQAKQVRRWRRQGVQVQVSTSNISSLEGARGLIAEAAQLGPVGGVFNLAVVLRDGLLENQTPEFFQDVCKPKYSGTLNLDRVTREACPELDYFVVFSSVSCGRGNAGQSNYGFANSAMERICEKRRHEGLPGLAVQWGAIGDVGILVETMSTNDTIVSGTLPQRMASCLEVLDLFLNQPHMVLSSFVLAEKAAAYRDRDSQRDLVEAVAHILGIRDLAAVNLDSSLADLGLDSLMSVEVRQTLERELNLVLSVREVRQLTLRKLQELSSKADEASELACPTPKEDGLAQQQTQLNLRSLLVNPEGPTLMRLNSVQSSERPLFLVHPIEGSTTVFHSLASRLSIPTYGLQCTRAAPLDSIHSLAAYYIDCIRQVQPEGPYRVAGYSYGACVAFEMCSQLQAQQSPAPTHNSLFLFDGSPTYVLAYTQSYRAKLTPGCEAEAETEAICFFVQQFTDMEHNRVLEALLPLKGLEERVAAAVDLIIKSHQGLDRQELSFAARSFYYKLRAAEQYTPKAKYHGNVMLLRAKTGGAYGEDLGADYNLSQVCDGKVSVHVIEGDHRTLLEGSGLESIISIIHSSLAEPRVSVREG

For orientation: AC50 means the midpoint of the concentration-response curve, whichever way the signal moves. Regarding `CCCC(=NOCC)C1=C(O)CC(CC(C)SCC)CC1=O` (stereo unspecified), the compound was classed as inactive in experiment [1], in experiment [2], in [3], in experiment [4], in experiment [6] and in experiment [7]. In addition, the outcome in experiment [8], in experiment [9], in experiment [10], in experiment [11], in experiment [13] and in [14] was inactive. For the same compound, the compound was classed as inactive in experiment [15] and in experiment [16]. In addition, the results for the AC50 in [5] and in experiment [12] were 0.554 µM (active) and 73.9 µM (active), respectively.

`CC1(C)CCC(=Cc2ccc(Cl)cc2)C1(O)Cn1cncn1` (stereo unspecified): the compound was called inactive in [17], in [1], in experiment [4], in [5], in [10] and in experiment [11]. Besides, the call in [13], in experiment [14], in experiment [18], in [15] and in experiment [16] was inactive. Further, the AC50 was 5 µM (active) in [2]; 1.59 µM (active) in [3]; 0.716 µM (active) in [6]; 6.85 µM (active) in experiment [8]; 11.2 µM (active) in experiment [12].

As for `CC(C)Oc1cccc(NC(=O)c2ccccc2C(F)(F)F)c1`, the result in experiment [1], in experiment [4], in [5], in [7], in [10] and in experiment [11] was inactive. Further, the result in experiment [13], in experiment [14], in [15] and in experiment [16] was inactive. For the same compound, the AC50 is 37.5 µM (active) in experiment [2]; 7.26 µM (active) in experiment [3]; 8.93 µM (active) in experiment [6]; 65.2 µM (active) in experiment [8]; 0.0398 µM (active) in experiment [9]; 81.6 µM (active) in [12].

Take `CCOc1nc(C(Cl)(Cl)Cl)ns1`: the call in experiment [4], in experiment [5], in [6], in experiment [8] and in [19] was inactive. In addition, the concentration at half-maximal activity (AC50) in experiment [9] is 1.11 µM (active); in experiment [10], 1.18 µM (active); in experiment [11] it was 0.644 µM (active); in experiment [12], 1.44 µM (active); in experiment [13], 0.912 µM (active); in experiment [14], 1 µM (active). For the same compound, the AC50 in experiment [15] is 1.49 µM (active); in [16] it was 0.967 µM (active).

The record behind these values is PubChem BioAssay (EPA / NIEHS).
